Inconclusive results are not listed. Where a call stands in place of a potency, no number is given. Active and inactive are the calls of the source. Calls come from the whole dose curve; as a rule, active = well fitted curve in the direction sought with a large enough effect; inconclusive = small, poorly fitted or top-dose-only effect, or another doubt; inactive = no such curve, though single readings can be large; an effect the other way counts as inactive or inconclusive. Square brackets hold non-standard residues; d marks the D form. Peptide text beside a SMILES is read from it. ξ: configuration not given here. ξL = CC(C)CC(N)C(=O)O

One test in a line: DH5-alpha competent E. coli microbial cell viability qHTS against the NCATS CANVASS Library (AID 1347377). The note with it: BacTiter-Glo ATP luminescence, overnight; series mostly up to 46.1 µM. In short, it runs like this:
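Bacteria were dispensed at 0.2 OD, then compounds were pin-transferred. Plates were incubated overnight at 37C, after which BacTiter-Glo was added and luminescence measured 20 min later.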
In general terms: In qHTS, concentration-response curves come from the screen itself.
Turning to `C[C@H](CCC(O)C(C)(O)CO)[C@@]1(O)CC[C@@]2(C)C3=C(CC[C@@]21C)[C@@]1(C)CCC(OC(=O)CCC(=O)O)C(C)(C)[C@@H]1CC3` (some centres not stated), the result was inactive.

As for `COc1cc(C2C3=C(Cc4cc5c(cc42)OCO5)C(=O)OC3)cc(OC)c1OC` (configuration not stated), the compound was classed as inactive.

With `CO[C@@H]1[C@H](O)[C@@H](C)O[C@@H](OC[C@@H]2C(C)OC(=O)/C=C/[C@H](C)C(O[C@@H]3O[C@H](C)CC4(OC(=O)O[C@@H]4C)C3O)[C@@H](C)CC(C)C(=O)/C=C/[C@H]3OC23)[C@@H]1OC` (some centres not stated), the compound was called inactive.

For the compound `COc1ccc([C@@H]2c3cc4c(cc3C(=O)[C@H](C)C2C)OCO4)cc1OC` (some centres not stated), the result was inactive.

For the compound `C/C(=C\[C@H](C)C(=O)C[C@H](O)CC1CC(=O)NC(=O)C1)[C@@H]1OC(=O)CCCC/C=C/[C@@H](O)C[C@@H]1C`, the call was inactive.

`CC1=C[C@H]2[C@H]3C(=O)C(c4ccc(O)cc4)=C[C@@]3(c3ccc(O)cc3)[C@@H]1C(=O)[C@]2(C)O`: the compound was called inactive.

Turning to `C=C1C(=O)O[C@H]2[C@H]1CCC(C)=C1CC[C@@](C)(O)[C@@H]12`, the compound was classed as inactive.

As to `C/C(=C\[C@H](C)C(=O)/C=C/CC1CC(=O)NC(=O)C1)[C@@H]1OC(=O)CCCC/C=C/[C@H](O)[C@@H](O)[C@@H]1C`, the result was inactive.

For `COc1ccc([C@@H]2c3cc4c(cc3C[C@H](C)C2C)OCO4)cc1OC` (some centres not stated), the call was inactive.

In the case of `C[C@H]1CCC2(OC1)O[C@H]1C[C@H]3[C@@H]4CC(=O)[C@]5(O)C[C@H](O)CC[C@@]5(C)[C@H]4CC[C@@]3(C)[C@H]1[C@H]2C` (some centres not stated), the compound was called inactive.

Consider `C/C1=C/[C@@H](C)[C@H](O)C/C=C/CC/C=C/C(=O)O[C@@H]1[C@H](C)C(=O)CCCC1CC(=O)NC(=O)C1`, for which the compound was called inactive.

On to `C=C1C[C@H]2O[C@@H]3[C@@H]4[C@H](CC[C@@](C)(O)[C@@H]42)[C@H](C)COC3(C)[C@@H](OC(=O)CCCCCCC)CC1=O` (some centres not stated), for which the compound was called inactive.

The next test is described as follows: qHTS for H2AX Agonists against the NCATS CANVASS Library (AID 1347378).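 Note: phospho-H2AX S139 level in CHO-K1 lysates by TR-FRET emission ratio.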 Note: potency is the fitted concentration of half-maximal effect. The note with it: CHO-K1 H2AX phosphorylation, HTRF TR-FRET, 3 h; series mostly up to 76.9 µM. In short, it runs like this: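 Following overnight seeding, CHO-K1 cells are incubated with a concentration series of compound for 3 hr at 37C (final DMSO 0.76%). Cells are then lysed, detection antibodies added, and emission ratio 665/620 nm recorded after 24 hr at room temperature.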
As for `O[C@H]1C=C2[C@H]3CN(Cc4cc5c(cc43)OCO5)[C@H]2C[C@@H]1O`, the Potency entry was “inactive”.

On to `CC[C@@H](c1cc(OC)c(OC)cc1OC)[C@H](C)[C@@H](/C(C)=C/c1cc(OC)c(OC)cc1OC)c1cc(OC)c(OC)cc1OC`, for which the Potency entry is “inactive”.

Take `CC[C@@H](C)[C@H]1NC(=O)C(CC(C)C)NC(=O)[C@@H](CC(C)C)NC(=O)[C@H](Cc2c[nH]c3ccccc23)NC(=O)CNC(=O)[C@@H](CC(N)=O)NC1=O` (stereo partly drawn) (cyclo(GW[dL][ξL][dI][dN])): the Potency entry is “inactive”.

As to `CN1CCc2cc3c(c4c2C1(C)C(=O)c1cc(O)ccc1-4)OCO3` (configuration not stated), the Potency entry is “inactive”.

In the case of `COc1cc2c(cc1OC)[C@@H](c1ccc3c(c1)OCO3)C(C)[C@@H](C)C2=O` (some centres not stated), the Potency result was “inactive”.

Turning to `CC(C)[C@@H]1CC(=O)c2coc3c2[C@H]1C[C@@H](C)C3=O`, the Potency result is “inactive”.

In the case of `COc1cc2oc3ccccc3c(=O)c2cc1OC`, the Potency entry was “inactive”.

Take `COC(=O)[C@@]1(C)CCC[C@]2(C)c3cc(OC)ccc3CC[C@@H]12`: the Potency entry is “inactive”.

As to `COc1cc2ccc(=O)oc2c(O)c1O[C@@H]1O[C@H](CO)[C@@H](O)[C@H](O)[C@H]1O`, the Potency entry is “inactive”.

Regarding `O=C1CCC(=O)N(O)CCCCCNC(=O)CCC(=O)N(O)CCCCCNC(=O)CCC(=O)N(O)CCCCCN1`, the Potency entry is “inactive”.

`C=C1C[C@H]2O[C@@H]3[C@@H]4[C@H](CC[C@@](C)(O)[C@@H]42)[C@H](C)COC3(C)[C@@H](OC(=O)CCCCCCC)C[C@H]1O` (some centres not stated): the Potency result was “inactive”.

As to `CC1=C(C)C(=O)OC(C(C)C2(O)CCC3C4C5OC5C5(O)CC=CC(=O)C5(C)C4CCC32C)C1` (configuration not stated), the Potency result is “inactive”.

With `COc1cc(C2C3=C(Cc4cc5c(cc42)OCO5)C(=O)OC3)cc(OC)c1OC` (configuration not stated), the Potency entry is “inactive”.

For `CO[C@@H]1[C@H](O)[C@@H](C)O[C@@H](OC[C@@H]2C(C)OC(=O)/C=C/[C@H](C)C(O[C@@H]3O[C@H](C)CC4(OC(=O)O[C@@H]4C)C3O)[C@@H](C)CC(C)C(=O)/C=C/[C@H]3OC23)[C@@H]1OC` (some centres not stated), the Potency entry was “inactive”.

As for `C=C[C@@](C)(O)CC[C@@H]1[C@@]2(C)CCCC(C)(C)[C@@H]2CC[C@@]1(C)O`, the Potency entry is “inactive”.

Take `COc1ccc([C@@H]2c3cc4c(cc3C(=O)[C@H](C)C2C)OCO4)cc1OC` (some centres not stated): the Potency result was “inactive”.

For the compound `C/C(=C\[C@H](C)C(=O)C[C@H](O)CC1CC(=O)NC(=O)C1)[C@@H]1OC(=O)CCCC/C=C/[C@@H](O)C[C@@H]1C`, the Potency entry was “inactive”.

Regarding `CC1=C[C@H]2[C@H]3C(=O)C(c4ccc(O)cc4)=C[C@@]3(c3ccc(O)cc3)[C@@H]1C(=O)[C@]2(C)O`, the Potency result is “inactive”.

Consider `C=C1C(=O)O[C@H]2[C@H]1CCC(C)=C1CC[C@@](C)(O)[C@@H]12`, for which the Potency is 27.3 µM (active).

For the compound `C/C(=C\[C@H](C)C(=O)/C=C/CC1CC(=O)NC(=O)C1)[C@@H]1OC(=O)CCCC/C=C/[C@H](O)[C@@H](O)[C@@H]1C`, the Potency entry was “inactive”.

For `C[C@H](c1cnc(N)[nH]1)c1ccc(O)c2[nH]cc(-c3cnc(-c4c[nH]c5ccccc45)c(=O)[nH]3)c12`, the Potency entry is “inactive”.

`COc1ccc([C@@H]2c3cc4c(cc3C[C@H](C)C2C)OCO4)cc1OC` (some centres not stated): the Potency result is “inactive”.

`C[C@H]1CCC2(OC1)O[C@H]1C[C@H]3[C@@H]4CC(=O)[C@]5(O)C[C@H](O)CC[C@@]5(C)[C@H]4CC[C@@]3(C)[C@H]1[C@H]2C` (some centres not stated): the Potency entry is “inactive”.

Turning to `C/C1=C/[C@@H](C)[C@H](O)C/C=C/CC/C=C/C(=O)O[C@@H]1[C@H](C)C(=O)CCCC1CC(=O)NC(=O)C1`, the Potency result was “inactive”.

With `C=C1C[C@H]2O[C@@H]3[C@@H]4[C@H](CC[C@@](C)(O)[C@@H]42)[C@H](C)COC3(C)[C@@H](OC(=O)CCCCCCC)CC1=O` (some centres not stated), the Potency entry was “inactive”.

These data come from PubChem BioAssay (NCATS).
